Measurements as given in PubChem BioAssay.

These molecules were tested against Voltage-gated potassium channel subunit beta-2 (Rattus norvegicus) (UniProt P62483) (assay: KvBeta enzyme negative modulators, primary screen, biochemical, NADPH fluorescence (AID 622;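 note: slope of raw intensity against log time taken from 70 to 1610 s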)). Conditions: recombinant KvBeta, 4-cyanobenzaldehyde reduction, at 10 µM, active compounds read high;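 active = fluorescence slope higher than the sample average by over 3 SD (cut at about -0.22 in these data, passing the limit was not always enough); inactive = the rest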.
Sequence of Voltage-gated potassium channel subunit beta-2 (Rattus norvegicus) (P62483 whole entry, looked up): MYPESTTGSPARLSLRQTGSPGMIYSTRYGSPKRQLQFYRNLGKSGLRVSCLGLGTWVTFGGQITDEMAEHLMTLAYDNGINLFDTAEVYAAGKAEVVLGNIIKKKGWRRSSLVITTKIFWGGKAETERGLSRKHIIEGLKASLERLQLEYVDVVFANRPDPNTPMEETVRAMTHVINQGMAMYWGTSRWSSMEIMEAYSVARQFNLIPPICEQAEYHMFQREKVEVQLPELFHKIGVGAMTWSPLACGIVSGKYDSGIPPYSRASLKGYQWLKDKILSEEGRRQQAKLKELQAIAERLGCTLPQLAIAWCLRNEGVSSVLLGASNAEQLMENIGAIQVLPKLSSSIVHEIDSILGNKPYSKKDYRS

Fluorescence slope, inactive:
CCN1CCc2c(C#N)c(N3CCCCC3)nc(N3CCOCC3)c2C1 -0.46, CC(NC(=O)Nc1nnc(C(F)(F)F)s1)(C(F)(F)F)C(F)(F)F -0.465, O=c1[nH]c2sc3c(c2c(=O)n1Cc1ccccc1)CCC3 -0.453, CC1(C)Cc2c(C#N)c(OCC(=O)c3ccccc3)nc(-c3ccoc3)c2CO1 -0.465, O=c1[nH]c2cnccc2n1-c1ccccc1 -0.404, O=C(c1cc(N2CCCCC2)nc2ccccc12)N1CCOCC1 -0.422, CC(C)(C)NC(=O)/C=N/O -0.466, COc1cc(N2CCCC2)c(OC)cc1/C=c1/sc2nc3ccccc3n2c1=O -0.438, COc1cccc(C(=O)OC2CCCN(C)C2)c1 (stereo not given) -0.457, N#Cc1nc(-c2cccs2)oc1NCc1ccccc1Cl -0.513, Cc1cc(=O)oc(C)c1C(=O)n1nc(C)c2c1C[C@@H]1[C@H]2C1(C)C -0.403, Brc1ccc2c(c1)CNc1c(ncnc1N1CCOCC1)O2 -0.429, CCOC(=O)NC1(C(F)(F)F)C(=O)NC(C)=C1C#N (stereo not given) -0.427, COCc1n[nH]c(=S)n1-c1cccc2ccccc12 -0.415, OC1(C2(O)CC(c3ccccc3)ON2)CCCCC1 (stereo not given) -0.444, CC(C)Cc1nc(N2CCN(C(=O)Cc3ccccc3)CC2)c(C#N)c2c1COC(C)(C)C2 -0.453, CCCCCNc1nc(N2CCCC2)c2c(c1C#N)CCN(C)C2 -0.446, O=c1c(-c2ccc(Cl)cc2)[n+]([O-])c2ccccc2n1O -0.31, COc1ccccc1C1/C(=C(/O)c2ccc(OC(C)C)cc2)C(=O)C(=O)N1c1cc(C)on1 (stereo not given) -0.438, Cc1ccc(CNc2oc(COc3ccccc3Cl)nc2C#N)cc1 -0.387, COc1ccc(/C(O)=C2\C(=O)C(=O)N(CCN(C)C)C2c2cccc(OC)c2OC)cc1Cl (stereo not given) -0.443, CCC(=O)Nc1nc2ccccc2n1CCN(C)C -0.436, CCCC(C)n1[nH]c(=O)cc1N (stereo not given) -0.46, CCN(CC)CCOC(=O)c1c(C)n(C)c2ccc(OC)cc12 -0.466, CN(C)CCCn1c(NC(=O)C2CCCCC2)nc2ccccc21 -0.437, COc1ccccc1NC(=O)CSc1nnc(-c2ccc(NC(C)=O)cc2)n1C -0.46, O=C(Nc1ccc(N2CCN(C(=O)c3ccccc3)CC2)c(Cl)c1)c1ccc(Br)o1 -0.431, Cc1nc2c(o1)CCc1ccccc1C2N1CCN(C)CC1 (stereo not given) -0.412, CN(CCNC(=O)c1ccc(/C=N/O)nc1)Cc1ccccc1 -0.479, O=C1C=C(N2CCN(C3=CC(=O)CCC3)CC2)CCC1 -0.469, Nc1nc2n(n1)C(c1cccs1)CC(c1ccc(F)cc1)N2 (stereo not given) -0.436, CC(=O)/C=C(\C)NCCNc1c(F)c(F)c(CO)c(F)c1F -0.319, CC1(C)Cc2nc3sc4c(N(CCO)CCO)ncnc4c3cc2CO1 -0.474, COC(=O)c1ccc(CN(C(C)=O)c2ccccc2)o1 -0.471, O=C(c1ccc(=O)oc1)N1CCN(C(c2ccccc2)c2ccccc2)CC1 -0.474, Cc1ccc(-n2c(SCC(=O)NCc3ccco3)nc3nc4c(cc3c2=O)COC(C)(C)C4)cc1 -0.408, Cc1cc(=O)[nH]c(COc2ccccc2)n1 -0.432, N#Cc1nc(COc2ccccc2F)oc1NCCCn1ccnc1 -0.414, COC(=O)c1ccc(C2/C(=C(\O)c3ccc4c(c3)OCCO4)C(=O)C(=O)N2CCCN(C)C)cc1 (stereo not given) -0.442, COc1ccc(C(=O)c2oc3nc(C)cc(C)c3c2N)cc1 -0.379
